Results: PubChem BioAssay (NCI)
This is part of a sample that, as a whole, favours compounds with a hit. Of some 83,000 tested, about 20% had one in any assay.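 In brief: 96-well plates, 48 h treatment, single concentration, percent growth endpoint.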 A number with no mark means an inactive call. Activity calls are given as the source filed them. Rule for the calls: active = growth percent below 10; inactive = the rest.

Legend:
Experiment in all cases: NCI-60 one-dose screen, 48 h (100 = growth as untreated, 0 = no growth, -100 = all killed)
Settings in all cases: 10 µM unless noted
[1] = test system: DU-145 prostate
[2] = test system: K-562 leukemia
[3] = test system: MALME-3M melanoma
[4] = test system: MDA-MB-231 breast
[5] = test system: RXF 393 renal
[6] = test system: SF-268 CNS
[7] = test system: SF-295 CNS
[8] = test system: SF-539 CNS
[9] = test system: M14 melanoma
[10] = test system: UACC-257 melanoma

Row | Compound | growth [1] | growth [2] | growth [3] | growth [4] | growth [5] | growth [6] | growth [7] | growth [8] | growth [9] | growth [10]
1 | CC1=C(CCCNS(C)(=O)=O)C2=C(C)C3(CC3)[C@@](C)(O)C(=O)C2=C1 | 4.13% (active) | 106% | -63.1% (active) | -3.41% (active) | -75.6% (active) | 8.41% (active) | 2.69% (active) | -38.6% (active) | -51.3% (active) | 
2 | COC(=O)[C@@H](C)C[C@H](Cc1ccccc1)NC(=O)c1csc([C@@H](C[C@H](C(C)C)N(C)C(=O)[C@@H](NC(=O)[C@H]2CCCN2C)C2CC2)OC(C)=O)n1 | 8.13% (active) | 4.01% (active) | 64.2% | 6.59% (active) | 81.3% | 15.9% | 0.995% (active) | -14.6% (active) | 5.11% (active) | 56.9%
3 | OCc1ccc2c(c1)OCO2 | 105% | 101% | 97.5% | 102% | 103% | 100% | 93.8% | 96.1% | 103% | 
4 | C[C@@]12CC=C3c4nc(Nc5cccc(O)c5)sc4CC[C@]3(C)[C@H]1CC[C@]1(C)C(=O)CC[C@@H]21 | 12.7% | 4.81% (active) | 35.3% | 39.5% | -6.67% (active) | 43.1% | -47.7% (active) | -41.8% (active) | 54.8% | 79.6%
5 | CN1C(=O)N[C@H]2[C@@H]3NC(=O)c4ccc(Br)n4[C@@H]3C[C@]21O | -8.47% (active) | -2.38% (active) | -27.3% (active) | -28% (active) | -27.5% (active) | -2.59% (active) | -36.2% (active) | -59.8% (active) | -70.8% (active) | 
6 | C=CCCCN=C=S | 60.5% | 59.8% | 76.7% | 68.3% | 80% | 77.4% | 92.4% |  | 60.9% | 62.5%
7 | CC(C)CCC(=O)O[C@H]1CC[C@H]2[C@@H]3CCC4=CC(=O)CC[C@]4(C)[C@H]3CC[C@]12C | 96.5% | 98.2% | 84.2% | 98.2% | 107% | 93.1% | 102% | 96% | 98.9% | 
8 | c1ccc(COc2ccc3[nH]cc(CCN(Cc4ccccc4)Cc4ccccc4)c3c2)cc1 | 98.8% | 71.1% | 91.3% | 83.3% | 91.2% | 92.4% | 91.4% | 97.1% | 98.6% | 
9 | COc1ccc(C(=O)c2sc3nc4c(cc3c2N)N2CCC4CC2)cc1OC | 103% | 73.3% | 93% | 66.9% | 85.6% | 105% | 88.9% |  | 109% | 111%
10 | O=C([O][Hg][c]1ccccc1)c1ccccc1 | -35.7% (active) | -21.4% (active) | -4.96% (active) | -53.1% (active) | -72.4% (active) | -34.9% (active) | 56.8% | 19.4% | -68.3% (active) | -30% (active)
11 | Nc1nnnc2nc[nH]c12 | 3.72% (active) | 4.73% (active) | 34.8% | 14.5% | 11.6% | 28.6% | 0.603% (active) | 14.3% | -35.4% (active) | 
12 | COc1cc2c(cc1OCCCn1c(-c3ccccn3)nc3ccccc31)N=C[C@@H]1CCCN1C2=O | 26% | 17.4% | -9.03% (active) | 6.19% (active) | -11.8% (active) | 10.4% | -3.07% (active) | 14.3% | 10.5% | 
13 | CC12CCC3C(CCC4=CC(=O)CCC43CF)C1CCC2=O (configuration not stated) | 116% | 93.5% | 94.2% | 118% | 67.7% | 110% | 106% | 106% | 103% | 97%
14 | O=C1NC(=O)C(=Cc2cn(CCCCCCn3c4ccccc4c(=O)c4ccccc43)c3ccccc23)C(=O)N1 | 96.8% | 77.4% | 95.8% | 69.1% | 127% | 94.5% | 65.7% | 93% | 94.1% | 104%
15 | COC1OC(CO)C(O)C(O)[CH]1[Hg][O]C(C)=O (configuration not stated) | 96.3% | 27.3% | 76.4% | 81.9% | 110% | 97.6% | 102% | 106% | 93.7% | 
16 | CC1=C(CCCOC(=O)CN)C2=C(C)C3(CC3)[C@@](C)(O)C(=O)C2=C1 | 17% | 90.2% | 114% | 95.2% | -16.4% (active) | 48.7% | 86.8% | 94% | 73.8% | 86%
17 | Fc1ccc2c(c1)c(-c1nc(-c3c[nH]c4ncccc34)cs1)cn2CCCCN1CCCCC1 | -93.1% (active) | -74.1% (active) | -73% (active) | -88.4% (active) | -73.1% (active) | -77.5% (active) | -60.7% (active) | -82.4% (active) | -88.5% (active) | -87.2% (active)
18 | CC(C)[C@@H]1NC(=O)[C@]2(C)CSC(=N2)c2csc(n2)CNC(=O)C[C@@H](/C=C/CCS)OC1=O | 8.24% (active) | 8.34% (active) | 21.4% | 12% | -57.7% (active) | 11.3% | 6.21% (active) | 21% | 10.1% | -42.5% (active)
19 | [Cl][Hg][c]1cc[c]([Hg][Cl])o1 | 70.6% | 7.68% (active) | -51.6% (active) | 22.7% | 62.1% | 51.3% | 93.4% | 75% | 14.8% | 65.5%
20 | CC(CC1CCCCC1)NCc1ccccc1 (configuration not stated) | 108% | 109% | 88.9% | 97.3% | 99.6% | 103% | 93.6% | 103% | 90.2% | 
21 | Nc1cc2nc3ccccc3nc2cc1N | 91.5% | 59.8% | 122% | 86.9% | 81.5% | 92.4% | 89.8% | 95.4% | 109% | 
22 | Brc1ccc2c(c1)c(-c1nc(-c3c[nH]c4ncccc34)cs1)cn2CCN1CCCCC1 | 82.6% | -15.7% (active) | 100% | 62.1% | 60.4% | 75.9% | 91.5% | 87.3% | 15.8% | 96.7%
23 | C[C@]12CC[C@H]3[C@@H](CC[C@]4(O)C[C@@H](O[C@@H]5O[C@H](CO)[C@@H](O[C@@H]6OC[C@@H](O)[C@H](O)[C@H]6O)[C@H](O)[C@H]5O)CC[C@]34C=O)[C@@]1(O)CC[C@@H]2C1=CC(=O)OC1 | -62.4% (active) | 4.28% (active) | -25% (active) | 42.2% | -19.4% (active) | -44.6% (active) | 8.52% (active) |  | 23.8% | -3.23% (active)
24 | CN1C(=O)C23CC4(C56CC78SSC(CO)(C(=O)N7C5Nc5ccccc56)N(C)C8=O)c5ccccc5NC4N2C(=O)C1(CO)SS3 (configuration not stated) | -100% (active) | -30.3% (active) | -76.7% (active) | -94.1% (active) |  | -97.8% (active) | -93.8% (active) | -86.4% (active) | -83.3% (active) | -94.9% (active)
25 | C[CH2][Sn]([Cl])([Cl])[CH2]C.Oc1ccccc1C=NCCN=Cc1ccccc1O | 111% | 84.2% | 95.6% | 107% | 118% | 106% |  | 87.9% | 112% | 94.1%
26 | CC(C)(N)Cc1ccccc1 | 115% | 92.8% | 112% | 119% |  | 113% | 98.1% | 107% | 105% | 101%
27 | CC(=O)[O][Hg][c]1c(N)c(C)cc(C)c1F | 36.3% | 5.95% (active) | -72.4% (active) | 7.24% (active) |  | -15.5% (active) | 73% | 28.3% | 5.84% (active) | 31%
28 | Cc1ccc(Nc2nc3c(s2)C2=CC[C@@H]4[C@H](CC[C@]5(C)C(=O)CC[C@@H]45)[C@@]2(C)CC3)cc1 | 46.5% | 19.8% | 70% | 52.8% |  | 56.3% | 5.48% (active) | 3.73% (active) | 62.2% | 80.3%
